# Molecular target: RUNX1 (UniProt Q01196)
# Assay: RUNX1 binding intensity (PBM fluorescence) in presence of ETS1, normalised to RUNX1-only experiment (arbitrary fluorescence units); higher = stronger binding
# Conditions: RUNX1 concentration 2 nM; ETS1 concentration 25 nM
# Method: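 Cooperative gcPBM on 36-bp genomic probes with neighbouring ETS1 and RUNX1 sites. Recombinant human RUNX1 (2 nM) was incubated alone or with ETS1 (25 nM) and detected with anti-RUNX1 antibody plus Alexa488 secondary. Values are medians over 4 replicate spots; the RUNX1+ETS1 data were normalised to the RUNX1-only data. The probes sit in constant array flanks that are not printed.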
# 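Further: Full-length recombinant human ETS1 or RUNX1 bound to double-stranded 36-bp genomic probes on microarrays, detected by protein-specific primary antibody and Alexa488 secondary, spot fluorescence as median of four replicate spots.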
# RUNX1, sequence (Q01196 whole entry): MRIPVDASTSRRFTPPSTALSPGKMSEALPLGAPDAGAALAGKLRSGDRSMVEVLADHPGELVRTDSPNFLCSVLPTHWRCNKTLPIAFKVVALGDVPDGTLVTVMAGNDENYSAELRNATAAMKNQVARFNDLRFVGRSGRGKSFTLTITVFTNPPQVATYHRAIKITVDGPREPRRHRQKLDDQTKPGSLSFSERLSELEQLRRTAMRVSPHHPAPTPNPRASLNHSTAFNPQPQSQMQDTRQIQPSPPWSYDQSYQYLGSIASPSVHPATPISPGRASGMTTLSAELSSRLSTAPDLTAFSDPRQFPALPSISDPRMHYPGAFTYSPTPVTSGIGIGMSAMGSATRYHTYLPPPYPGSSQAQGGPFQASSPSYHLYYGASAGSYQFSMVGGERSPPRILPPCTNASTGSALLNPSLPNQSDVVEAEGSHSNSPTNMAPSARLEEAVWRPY
row,Sequence,RUNX1 binding intensity
1,AGCGGCCTGGGAGGAGGATGTGGTTACGTGGAGACC,1510
2,GGGGAACGGAAGCTGCTGTCGTTACTGGCGGTTGTA,929
3,GACTCTTCCGGCCCAGAGCTTTCGGAGTGCGGTTGC,2130
4,GGACCGGAAGTAGGTTTCTACCCGACCGCATTTTAC,2740
5,TGTCCGCACCCCACTTCCGCCCCGCAGAGGGCAACG,3130
6,CCATTTCCGCGCACGTCTGCAGATGCGGTAGTCGAT,1830
7,TTGTCGGGTATGGGATGTGGGCAGAGAGTATGATGG,797
8,AGATCAACTTCCACATCCGGTGGTAACAGGGCCCTA,2970
9,AAAGAGGAAATCACATACCCGAAAACCACATGCACA,1200
10,CCCGGAAACTCAACTGCCCACTGCTGCGGCCGCCAT,1090
11,AGAAAAGGAAATGGTGGGCTGCACACCACAGCTCAC,1130
12,ACTCCCTAGAGCAGGAAGCCTGTGGTTTGTAATTGG,1480
13,AGACGGTAGGCCAGGAAACCGCAGGCCCCTGCCGGG,10600
14,TCCCACATCCTGTGCTCGTGCAGTGGTTAGGCTCAA,2490
15,CCGTACTTCCGCTTTACTCAGATTTTGGACCGCGGG,3640
16,AATGCCGGATATTGGTTCTGGTAAGCCACAAAAAAG,1390
17,GCACGCCATCGAGGAAGTGGGTTTACTGTGTATTTC,934
18,TGCATGTGCAGCAGAGGAAACCACAAGTTATTCCCT,1600
19,GGGATCTACTTCCTCTCTCGGCCGCGGCCGCAGCAC,1730
20,AAGGCGGAGGAAGGGAAAATTGTGGTTGGGCAGAGG,887

row,Sequence,RUNX1 binding intensity
1,CCCCTCTCTCCCACTTCCTGTGGTCTCAGTCTTTGT,4960
2,ACCCTGAAATTACCCGGATGTGGTCCCCGCGCGCGC,1930
3,GGCCGTTCTTCCGCCTGCAGGGTGGTCAGCGGAGGT,1010
4,CTGACACTTCCGGGAGCCTTGTAGCCACAGGAATCA,1800
5,ACTAGAAGCGGAAGTAGTTGTGGGCGCCTTTGCAAC,1410
6,TAACTACTTCCTTTTACTATCTACCACAATTTAATT,2810
7,CTCACAGAAGAGGCAGGAAGTGGTTTGAGTTATCAT,1590
8,ATTTTTCCTTCCTTCTCCCGTCCCCGCAGAGTGCAA,1520
9,GGAGCATCCCGGAAGTCGTCACTGCGGCCGCTCCCG,1770
10,GGCGGCACTAGGCTTCCGCCTCACCGCAGTGGGGTT,1430
11,GAGGCAGGCGGATGTCAGTGTGGTTAGAGCACAGTG,1960
12,GACAGTCATGTTTCAGGATGTGGTTTTAGCCAAAGG,1710
13,CCCGCTGTCACTTCCTGCTTCCCTCCCGCACACGTG,3690
14,GACCTGGGTTTCCTGTCTGTACATCGCGGTTCCTAC,1830
15,AGTGTCCGCCGCTTCCTGGTTGCGGGTCAGCGCCCA,2690
16,GTGGAAAGGAAATGTGTCATCTGTGGTTTGGTTTTA,1410
17,CTTTAAGGAGGCGGAAAAGTTAACCGCGATGGGCAG,1050
18,TTCAGAAAAAAAGGAAGTGGTAAATTCTTGCTGATT,1500
19,AGGCTCATTTCCTGTTTTCATGTGGTTTAGAGAAAA,3930
20,AGTGGCAGTGCAGGAAGTGGTTTGTCTGGTACAATC,1590

# — the supplement of paper PMC10681739
